DENV2 CPE rescue: inhibitors of DENV2 cytopathic effect | DENV2-infected cells, cytopathic effect rescue, plate reader | CPE inhibition, % at 9.99 µM | actives 1.7% (n = 350,000) | AID 651640; in the data active = CPE inhibition above about 20%, passing the limit was not always enough; inconclusive = no clear call, values can overlap the other calls; tested in BHK-21 cells
dFosB activator: enhances mouse delta FosB homodimer DNA binding | purified delta FosB, TAMRA-CDK5 oligo fluorescence polarization; percent of positive-control signal above neutral wells | activation, % at 25 µM | actives 0.99% (n = 340,000) | AID 493131;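 active = mean activation above about 17%, with every replicate also reaching it, limit read from the data, passing the limit was not always enough; inconclusive = only one of the two conditions met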
MLL AF4-AF9 inh: inhibitors of human MLL-AF4/AF9 interaction; P42568; AlphaScreen, biotin-AF4 peptide binding to FLAG-AF9; inhibition, % at 10 µM; actives 0.47% (n = 350,000); AID 651704;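 active = every replicate reaching a set inhibition limit, whatever the replicate mean, cut at about 25% in these data; inconclusive = mean inhibition reaches that limit but some replicates miss it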
RAD54 inh: inhibitors of human RAD54 branch migration | inhibition, % at 10.4 µM | Q92698 | AID 602329 | actives 0.14% (n = 360,000) | RAD54 Holliday junction branch migration, FAM/BHQ fluorescence;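 active = mean normalized replicate activity at least 40 and at least half of replicates scoring 40 or more; inconclusive = only one of the two criteria met; inactive = mean below 40 and under half of replicates reaching 40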;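 note: inhibitors cause a drop in the FAM fluorescence signal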
INS-1E GSIS act: primary screen for activators of insulin secretion dependent on glucose, INS-1E cells, GLuc reporter luminescence | INS-1E GLuc reporter insulin secretion, 2-3 h | activation, % at 16.6 µM | actives 0.61% (n = 370,000);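 active = lowest replicate activation of at least 40%, so every replicate reaches that level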
RAD52 anneal inh: RAD52 (human) annealing inhibition. recombinant RAD52 DNA annealing, FRET fluorescence. inhibition, % at 18.7 µM. actives 0.46% (n = 360,000);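 active = every replicate showing at least 50% inhibition; inconclusive = mean inhibition at least 50% but not in every replicate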
Target sequence (P43351 whole entry, looked up): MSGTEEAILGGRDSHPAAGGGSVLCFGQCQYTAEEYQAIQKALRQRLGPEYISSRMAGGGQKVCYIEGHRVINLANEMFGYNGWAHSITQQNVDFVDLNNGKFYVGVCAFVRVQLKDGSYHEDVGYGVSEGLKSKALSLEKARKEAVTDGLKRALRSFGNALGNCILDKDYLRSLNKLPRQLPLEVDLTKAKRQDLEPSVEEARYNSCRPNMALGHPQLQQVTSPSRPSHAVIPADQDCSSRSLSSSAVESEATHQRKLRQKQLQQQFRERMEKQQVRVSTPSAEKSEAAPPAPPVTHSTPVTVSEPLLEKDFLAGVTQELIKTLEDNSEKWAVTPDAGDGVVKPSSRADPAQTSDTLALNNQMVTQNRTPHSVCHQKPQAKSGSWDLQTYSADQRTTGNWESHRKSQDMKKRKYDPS
A number is an active result; . = inactive; ? = inconclusive; / = no result shown. Most compounds without a hit are left out; they make up all but 3.1% or so of the library.

SMILES | DENV2 CPE rescue | dFosB activator | MLL AF4-AF9 inh | RAD54 inh | INS-1E GSIS act | RAD52 anneal inh
COc1ccc2c3c([nH]c2c1)[C@H](CO)N(C(=O)C1CC1)CC31CCN(C)CC1 | . | / | . | / | . | .
CCN(C(=O)COC(=O)c1cc(=O)[nH]c2ccccc12)c1c(N)n(Cc2ccccc2)c(=O)[nH]c1=O | 65.3 | . | . | . | . | .
Oc1c(Cl)cc(CN2CCOCC2)c2cccnc12 | . | . | 34.9 | . | . | .
Cc1ccccc1S(=O)(=O)N1C[C@@H]2N[C@H](C1)C2c1ccc(-c2ccc(C(=O)N(C)C)cc2)cc1 (stereo partly drawn) | . | / | . | / | . | .
O=S(=O)(c1cccs1)N1CCc2ccccc21 | / | 29 | / | . | / | /
C[C@H]1CN([C@@H](C)CO)C(=O)c2cc(N(C)C)ccc2O[C@H]1CN(C)Cc1ccc(-c2ccccc2)cc1 | . | / | 33 | . | . | .
C[C@H](CO)N1C[C@H](C)[C@H](CN(C)C(=O)Nc2ccc(-c3ccccc3)cc2)OCc2ccccc2-c2c(n(C)c3ccccc23)C1=O | 88 | / | . | / | . | .
COc1ccc2c3c(n(C)c2c1)[C@H](CO)N(S(C)(=O)=O)CC31CCN(C(=O)C2CC2)CC1 | 31 | / | . | / | . | .
Cc1ccccc1C[n+]1cccc2ccccc21 | 31 | . | 50 | . | . | .
Cc1cc(NC(=O)CCN2C(=O)/C(=C/c3ccccc3F)SC2=S)no1 | / | / | . | / | . | .
COC(=O)CCSCC(=O)Nc1nnc(C)s1 | . | . | 27 | . | . | .
CCOC(=O)NCc1ccc2[nH]c(C)cc2c1 | . | . | . | . | . | .
COCCNC(=S)NCc1ccc2[nH]c3c(c2c1)CCCC3 | 33 | . | . | . | / | .
C[C@H]1CN([C@@H](C)CO)C(=O)c2cccc(NC(=O)C3CCCCC3)c2O[C@H]1CN(C)C(=O)Nc1ccc(C(F)(F)F)cc1 | 27 | / | . | . | . | .
CCN1C(=NCCN2CCOCC2)N[C@@H](c2ccccc2)C(C(=O)OC)=C1C | . | . | . | . | . | .
C[C@@H]1CCCCO[C@@H](CN(C)C(=O)Nc2ccc(C(F)(F)F)cc2)[C@H](C)CN([C@H](C)CO)C(=O)c2cc(NC(=O)Cc3ccccc3)ccc2O1 | 91.1 | / | / | . | . | /
O=C(C[n+]1ccsc1)c1ccccc1 | 31.4 | . | . | . | . | .
Cc1noc(C)c1S(=O)(=O)N(C)C[C@@H]1OCCCC[C@@H](C)Oc2ccc(NC(=O)Nc3ccc(F)cc3)cc2C(=O)N([C@@H](C)CO)C[C@@H]1C | 45.7 | / | . | / | . | .
COc1cccc(OC)c1C(=O)NNC(=O)c1cccnc1 | . | . | 34.7 | . | . | .
Cc1cc(C)c2c(=O)[nH]c(SCC(=O)Nc3ccccc3)nc2n1 | / | . | / | . | / | /
Cn1cc(-c2cnc3c(NC=O)cc(-c4cccc(C(F)(F)F)c4)cn23)cn1 | 27.0 | / | . | . | . | .
C[C@@H]1CN([C@H](C)CO)C(=O)c2cccc(NC(=O)Nc3ccc4c(c3)OCO4)c2O[C@H]1CN(C)C(=O)Nc1ccccc1 | 100 | / | / | . | . | /

Compound activity (PubChem)
